This is an account of results in PubChem BioAssay.

SMILES strings stand for the structures.

The experiment can be described thus: probe aNOTCH3 binding on compound microarray – biochemical, small-molecule microarray, 635/667 nm fluorescence, primary screen (AID 1120).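 Note: probe is a biotin-tagged antibody raised against NOTCH3 rather than NOTCH3 protein; score merges spot fluorescence near 667 nm with spot signal to noise.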 Particulars: higher = more signal.
As to `CO[C@@H]1COC(=O)[C@@H]2CCCN2C(=O)[C@@H](C)COC(=O)[C@H](COCc2ccccc2)NC(=O)CC=C[C@H]1C`, the composite z-score is -0.059.

Take `C#CCCCON=C1C[C@@H](O)[C@@H](O)[C@@H]2[C@@H]3C(=O)N([C@@H](C)c4ccccc4)C(=O)[C@@H]3CC[C@H]12`: the composite z-score worked out at 0.0494.

Regarding `COCCCNC(=O)[C@@]1(C)c2ccccc2C(=O)N(Cc2ccc(OC(F)(F)F)cc2)[C@H]1c1ccc(CO)cc1`, the composite z-score was -0.271.

On to `C=COC[C@H]1CN2[C@@H](CC[C@@H](C)[C@@H]2c2ccc(Br)cc2)C(=O)O1`, for which the composite z-score stood at 0.0999.

`CC(CCN1CCCCc2nc(C)c(C)cc21)=NOC(C)CN1CCCc2nc(C)c(C)cc21` (stereo not given): the composite z-score was 0.721.

`CC(C)=NOCc1ccc(-c2cc(-c3ccccc3)no2)cc1` yielded a composite z-score of -0.0984.

Turning to `CCc1cc2c(nc1CC)CCN(CCC(C)=NOC[C@@H](O)[C@H]1O[C@@H]3OC(C)(C)O[C@@H]3[C@H]1O)C2`, the composite z-score is -0.0111.

Turning to `COc1cccc([C@H]2Oc3ccc(OC)cc3C(=NO[C@H](C)c3cn([C@@H]4COC[C@H]4O)nn3)[C@@H]2O)c1`, the composite z-score was -0.279.

`O=C(NN=C1C[C@@H](O)[C@@H](O)[C@@H]2[C@@H]3C(=O)N(c4ccc(F)cc4F)C(=O)[C@@H]3CC[C@@H]12)OCc1ccccc1` came in with a composite z-score of 0.0952.

Regarding `CCOC(=O)[C@H](Cc1ccccc1)NC(=O)CCC1CC(OC(=O)NCc2ccc3c(c2)OCO3)CC2(CCCC(COC(=O)NCc3cccc(C(F)(F)F)c3)O2)O1` (stereo not given in full), the composite z-score amounted to 0.0224.

`C[C@@H](c1ccccc1)N1C(=O)[C@H]2[C@H]3[C@H](O)C=CC(=O)[C@@H]3CC[C@H]2C1=O` showed a composite z-score of -0.0932.

Compound `Cc1cc2c(c(=O)o1)[C@H](O)[C@H]1O[C@H]1C2=O` showed a composite z-score of 0.255.

The compound `COc1ccc(COC(=O)NN=C2C[C@@H](O)[C@@H](O)[C@@H]3[C@@H]4C(=O)N(c5ccc(F)cc5F)C(=O)[C@@H]4CC[C@@H]23)cc1` displayed a composite z-score of 0.112.

In turn, `CO[C@@H]1COC(=O)CCC[C@@H](C)[C@H](OC)COC(=O)CCC[C@H]1C` showed a composite z-score of -0.0967.

For the compound `O=C1C[C@@H](O)[C@@H](O)[C@@H]2[C@@H]3C(=O)N(Cc4ccc5c(c4)OCO5)C(=O)[C@@H]3CC[C@@H]12`, the composite z-score is -0.0146.

Regarding `CC=CC1=C(CO)[C@H](O)[C@H]2O[C@H]2[C@H]1O`, the composite z-score was -0.113.

As to `CC(C)[C@H](NC(=O)OC(C)(C)C)[C@@H](O)CC(=O)OC(C)(C)C`, the composite z-score was -0.235.

On to `CO[C@H]1COC(=O)[C@@H]2CCCN2C(=O)CC=C[C@@H](C)[C@H](OC)COC(=O)CC=C[C@@H]1C`, for which the composite z-score was 0.0753.

For the compound `COC(=O)[C@H](C)NC(=O)CCC1CC(OC(=O)NCCc2ccc(F)cc2)CC2(CCCC(COC(=O)NCCc3ccc(Cl)cc3)O2)O1` (stereo not given in full), the composite z-score was found to be 0.0573.

Consider `CC(C)=CCCC(C)=CCON=C1[C@H]2CCn3c(=O)n(C)c(=O)n3[C@H]2[C@H](O)[C@@H]2O[C@H]12`, for which the composite z-score came to 0.0297.

In turn, `O=C(NN=C1C[C@@H](O)[C@@H](O)[C@@H]2[C@@H]3C(=O)N(c4cccc(Oc5ccccc5)c4)C(=O)[C@@H]3CC[C@@H]12)OCc1ccccc1` showed a composite z-score of 0.0425.

`CC(=O)OC[C@H]1O[C@H](C#CCCCc2ccccc2)C=C[C@@H]1OC(C)=O` came in with a composite z-score of -0.0647.

Consider `CC(CCN1CCc2nc(-c3ccccc3)c(-c3ccccc3)cc2C1)=NO[C@H](C)c1cn([C@@H]2COC[C@H]2O)nn1`, for which the composite z-score turned out to be 0.0864.

`O[C@@H](Cc1ccccc1)[C@H]1C2C=CCCC(c3ccccc3)=C2CN1Cc1cccc(Cl)c1` (stereo not given in full) returned a composite z-score of -0.027.

Compound `COc1ccc([Si](C)(C)[C@H]2[C@H](CCO)O[C@@]3(C(=O)N(Cc4cccc(NC(=O)[C@H](C)O)c4)c4ccccc43)[C@@H]2C)cc1` gave a composite z-score of 0.0306.

In the case of `O=C1NC(=O)C2C1C=CC(C(O)Cc1ccccc1)N2Nc1ccccn1` (stereo not given), the composite z-score was -0.0311.

`CC(CCC(=O)OC[C@H]1O[C@H](C#Cc2ccccc2)C=C[C@@H]1Oc1ccc(C)cc1)=NOC[C@@H](O)COCc1ccco1` returned a composite z-score of -0.781.

Regarding `CC1CC/C=C\[C@H]2OC34C=CCN(Cn5nnc6ccccc65)C(=O)[C@H]3N(CCO)C(=O)[C@@H]4C2C(=O)O1` (stereo not given in full), the composite z-score is -0.319.

For `CCOC(=O)CCN1C(=O)[C@H]2[C@H]3[C@H](O)[C@H](O)CC(=NNC(=O)OCc4ccc(OC)cc4)[C@@H]3CC[C@H]2C1=O`, the composite z-score is -0.153.

Take `CCN1C(=O)[C@H]2[C@H]3[C@H](O)[C@H](O)CC(=NOC(C)CN4CCCCc5nc(C)c(C)cc54)[C@@H]3CC[C@H]2C1=O` (stereo not given in full): the composite z-score is -0.0511.

`C#CCCCON=C1C[C@@H](O)[C@@H](O)[C@@H]2[C@@H]3C(=O)N(CCC(=O)OCC)C(=O)[C@@H]3CC[C@@H]12` showed a composite z-score of 0.0836.

`CCN1C(=O)[C@H]2[C@H]3[C@H](O)[C@H](O)CC(=NO[C@@H]4O[C@H](CO)[C@@H](O)[C@H](O)[C@H]4O)[C@@H]3CC[C@H]2C1=O`: the composite z-score is -0.213.

Take `COCC1=C2[C@@H](CCc3ccccc3)OB(O)C[C@@H]2n2c(=O)n(-c3ccccc3)c(=O)n2C1`: the composite z-score is -0.0204.

The compound `CN1C(=O)C2C=CC(C(O)c3ccc(Br)cc3)N(N(c3ccccc3)c3ccccc3)C2C1=O` (stereo not given) came in with a composite z-score of -0.0003.

As for `CC(CCN1CCCCc2nc(C)c(C)cc21)=NOC(C)CN1CCCCc2nc(C)c(C)cc21` (stereo not given), the composite z-score turned out to be 0.284.
